Data: ChEMBL document CHEMBL4296182, “CO-ADD screening of NIH NCI Diversity Set V”
For part of these data: Entries with a potency or affinity are not part of this list.

Experiments:
[1] = test system: Staphylococcus aureus; experiment: Antibacterial activity against Staphylococcus aureus MRSA ATCC 43300 (CO-ADD:GP_020); MIC in CAMBH media using NBS plates, by Resazurin F(560/590); format: functional; conditions: Concentration 20 uM, ASSAY_TEST Inhibition of Bacterial Growth, detection method Resazurin, Fluorescence (ex560/em590), MEDIA CAMHB, plate type 384well, CORNING #3640, time 18 hr
[2] = test system: Acinetobacter baumannii; experiment: Antibacterial activity against Acinetobacter baumannii ATCC 19606 (CO-ADD:GN_034); MIC in CAMBH media using NBS plates, by Resazurin F(560/590); format: functional; conditions: Concentration 20 uM, ASSAY_TEST Inhibition of Bacterial Growth, detection method Resazurin, Fluorescence (ex560/em590), MEDIA CAMHB, plate type 384well, CORNING #3640, time 18 hr
[3] = test system: Escherichia coli; experiment: Antibacterial activity against Escherichia coli ATCC 25922 (CO-ADD:GN_001); MIC in CAMBH media using NBS plates, by Resazurin F(560/590); format: functional; conditions: Concentration 20 uM, ASSAY_TEST Inhibition of Bacterial Growth, detection method Resazurin, Fluorescence (ex560/em590), MEDIA CAMHB, plate type 384well, CORNING #3640, time 18 hr
[4] = test system: Klebsiella pneumoniae; conditions: Concentration 20 uM; ASSAY_TEST Inhibition of Bacterial Growth; detection method Absorption (OD600); MEDIA CAMHB; plate type 384well; NBS; CORNING #3640; time 18 hr
[5] = test system: Candida albicans; conditions: 20 µM
[6] = test system: Cryptococcus neoformans; conditions: Concentration 20 uM; ASSAY_TEST Inhibition of Fungal Growth; detection method Resazurin; Absorption (OD600-OD570); plate type 384well; NBS; CORNING #3640

Row | SMILES | Inhibition [1] | Inhibition [2] | Inhibition [3] | Inhibition [4] | Inhibition [5] | Inhibition [6]
1 | Cc1c(NC(=O)Nc2c(Cl)cccc2Cl)c(=O)n(-c2ccccc2)n1C | 9.25% | 9.07% | 6.32% | 8.26% | -0.35% | -0.01%
2 | CN1CN(C)C(c2ccncc2)=C1c1ccncc1 | 5.44% | 14.08% | -2.65% | 0.75% | -0.59% | -1.9%
3 | COc1ccccc1NC(=O)c1cc2ccccc2cc1O | 12.35% | 5.68% | 6.98% | 12.44% | -0.94% | -6.93%
4 | O=C(Nc1nc2ccccc2s1)Nc1ccc([N+](=O)[O-])cc1Cl | 3.4% | 12.6% | -5.05% | 8.17% | 4.63% | -2.66%
5 | CC(=O)Nc1ccc(S(=O)(=O)N=S(C)C)cc1 | 11.09% | 5.41% | 5.54% | 15.05% | 3.87% | -12.86%
6 | CCC(C)NC(=O)CC(C)C (stereo not given) | 6.08% | -12.68% | 19.94% | 15.35% | -0.68% | -12.52%
7 | O=C(N(c1ccccc1)c1ccccc1)N(c1ccccc1)c1ccccc1 | 13.33% | 0.28% | 8.76% | 13.27% | 9.21% | -13.12%
8 | CCOC(=O)c1c[nH]nc1O | 2.24% | -6.35% | -2.97% | 21.4% | -1.88% | 1.44%
9 | N#C/C(=C\c1cc(O)c(O)c(O)c1)C(N)=O | -3.49% | 6.06% | 5.21% | 9.86% | 5.49% | -11.36%
10 | O=[N+]([O-])c1ccc2c3ccccc3[s+]([O-])c2c1 (stereo not given) | 5.76% | 5.87% | 8.3% | 9.17% | 6.79% | -11.15%
11 | Nc1ccc2c(c1)N=[N+]([O-])c1cc(N)ccc1C2 | 12.24% | -9.52% | 10.77% | 23.9% | -4.33% | -8.98%
12 | CCN1CCC(Nc2ccnc3cc(Cl)ccc23)CC1 | 11.96% | -0.07% | -4.98% | 16.53% | 2.51% | -6.53%
13 | C#CC(C)OCC1CNC(=S)O1 (stereo not given) | 8.34% | 0.13% | 10.24% | 3.71% | 4.06% | 15.9%
14 | Cc1ccc(C)c(-n2c(-c3ccc(Br)cc3)cs/c2=N\C(=O)c2ccccc2F)c1 | 15.56% | -6.11% | 6.4% | 8.65% | 4.24% | -4.37%
15 | O=C(O)/C=C/C(=O)N1Cc2cc3ccccc3nc2C1 | 3.21% | -0.11% | -4.23% | 9.8% | 1.99% | -3.38%
16 | CCN(CC)c1ccc(/C=C/c2cc(-c3ccccc3)c3ccccc3n2)cc1 | 16.67% | 5.92% | 4.61% | 11.78% | 4.35% | -9.69%
17 | CCNc1nc(Cl)nc(-c2cn(-c3ccccc3)c3ccccc23)n1 | 17.23% | 12.81% | 4.37% | 13.6% | 0.17% | -5.12%
18 | COC(=O)c1c[n+]([O-])ccc1OC | -9.06% | -1.68% | -4.59% | 7.09% | -2.55% | -2.93%
19 | NC(=O)c1ccc2c(c1)S(=O)(=O)c1ccccc1C2=O | 12.96% | -8.12% | -3.77% | 24.13% | 1.19% | -8.66%
20 | COc1cc(C(=O)C(=O)c2ccc(O)c(OC)c2)ccc1O | -3.81% | -13.36% | 16.47% | 8.6% | 1.86% | -17.88%
21 | Nc1ccc(/N=N/c2ccccc2)c2ccccc12 | 1.47% | -18.91% | 11.66% | 8.12% | 1.76% | -16.64%
22 | COC1OCC(O)C(NC(=O)N(C)N=O)C1O (stereo not given) | -1.39% | 15.65% | -7.74% | 18.14% | 5.35% | -2.94%
23 | CC1CO/C(=C2\C(=O)OCC2C)C1 (stereo not given) | 4.79% | -14.17% | 10.92% | 2.95% | 41.2% | -12.83%
24 | CC1=NN(c2ccccc2)C(=O)C1/N=N/c1ccc(S(N)(=O)=O)cc1 (stereo not given) | -7.63% | 9.06% | 7.33% | 5.84% | 11.2% | -4.3%
25 | Cc1ccc(C(C)C)cc1NC(=O)Nc1ccc([N+](=O)[O-])cc1 | 19.7% | 7.88% | -5.77% | 22.27% | 8.72% | -7.56%

Row | SMILES | Inhibition [1] | Inhibition [2] | Inhibition [3] | Inhibition [4] | Inhibition [5] | Inhibition [6]
26 | CC12C(=O)N(c3nccs3)C(=O)C1(C)C1CCC2O1 (stereo not given) | 6.57% | 6.5% | 7.81% | 14.08% | 2.65% | -13.24%
27 | Nc1cc(N)nc(CS)n1 | 9.52% | -5.46% | 6.53% | 20.9% | -2.73% | -6.05%
28 | COCC(O)Cn1ccnc1[N+](=O)[O-] (stereo not given) [MISONIDAZOLE] | -3.32% | 6.49% | 6.97% | 11.9% | 1.35% | -12.64%
29 | CCOc1ccc(NC(=O)C2CCCN(C)C2)cc1 (stereo not given) | 8.6% | 6.87% | -2.25% | 20.11% | 9.11% | -4.92%
30 | CC(=O)NS(=O)(=O)c1ccc2sc(C)nc2c1 | 3.75% | -11.67% | 8.35% | 5.23% | 3.43% | -4.98%
31 | Nc1ncnc2c1ncn2C=C=CCO | 13.44% | 8.12% | -2.59% | 6.59% | 1.58% | -2.86%
32 | O=[N+]([O-])c1ccc(Cn2cnc3c(O)ncnc32)cc1 | 10.19% | 8.82% | 7.89% | 11.73% | 2.42% | -11.97%
33 | CN(C)c1ccc2c(c1)Sc1cc(N(C)C)ccc1N2C(=O)c1ccccc1 | -9.71% | 0.08% | 1.67% | 25.07% | 11% | -3.81%
34 | N#Cc1cnn2ccn(C3OC(CO)C(O)C3O)c12 (stereo not given) | 2.98% | -3.63% | 8.76% | 13.94% | 4.75% | -11.71%
35 | CCCCOc1ccc(NC(=O)Nc2nnc(C)s2)cc1 | 12.15% | 11.82% | 5.52% | 16.37% | -3.65% | -3.97%
36 | CCCSc1ncnc2[nH]ncc12 | 4.5% | -9.04% | 5.02% | 27.49% | 6.91% | -5.45%
37 | O=C(OCC1CCC=CO1)C1CCC=CO1 (stereo not given) | 6.99% | -10.56% | 3.07% | 7.72% | 0.31% | -9.47%
38 | CC1=C(C(N)=O)S(=O)(=O)c2ccccc21 | 7.64% | -12.26% | 14.02% | 8.77% | 2.88% | -16.62%
39 | CC(=O)Nc1ccc2cc3ccc(NC(C)=O)cc3nc2c1 | 13.51% | 10.7% | 0.73% | 15.61% | 3.5% | -4.12%
40 | Cc1ccc(/C=C2\CCOC2=O)cc1 | 9.11% | -13.71% | 3.05% | 29.06% | 11.6% | 1.19%
41 | N#C/C(=C\c1c[nH]c2ccccc12)C(N)=O | 13.33% | 12.56% | 0.03% | 10.43% | 4.53% | -10.69%
42 | CN(C)CCCn1c2c3ccccc3ccc2c2oc(=O)c3ccccc3c21.Cl | 14.28% | -7.18% | 12.65% | 11.13% | 0.85% | -2.35%
43 | NNC(=O)CNC(=O)Nc1nnc(S)s1 | 1.09% | 15.79% | -4.75% | 16.78% | 2.5% | -8.13%
44 | Nc1ccccc1SC1CC(=O)N(c2ccc(Cl)c(Cl)c2)C1=O (stereo not given) | 1.48% | 12.22% | 0.8% | 8.81% | 8.62% | -1.72%
45 | O=C(O)c1nn(-c2ccccc2-c2nnc(O)nc2O)c(=O)[nH]c1=O | 28.61% | 10.46% | 9.27% | 22.91% | 1.7% | 4.78%
46 | CC(NC(=O)c1ccc(Cl)c(Cl)c1)c1ccc(-c2ccccc2)cc1 (stereo not given) | 12.08% | 7.23% | 12.06% | 14.03% | -5.14% | -10.74%
47 | Nc1ccc(C(=O)Nc2ccc(Nc3ccncc3)cc2)cc1 | -3.72% | 6.97% | -13.54% | 10.04% | 2.67% | -0.31%
48 | COc1ccc(CN2CCOC2=O)cc1OC | 2.93% | -8.7% | 2.98% | 20.13% | -0.97% | -5.16%
49 | COc1ccc(/N=N/c2c(N)n[nH]c2N)cc1 | 9.98% | -10.61% | 6.79% | 12.54% | 3.82% | -6.57%
50 | FC(F)(F)c1cccc(OCC2CN=C(S)O2)c1 (stereo not given) | 8.92% | 11.68% | -6.27% | 16.05% | 8.74% | 3.63%
